Assay results as given in PubChem BioAssay AID1159580 (chemical genetic matrix, 2015).
Several values for one entry are separate records, joined by “and”; a condition that tells them apart may be missing. Identical values can stand only once. Screen size: about 5,500 compounds; about 2,000 (36%) were called active. About 18% were inconclusive and are not listed. No stated cut-off is given here; in the data, active means normalized growth mostly below about 0.91 (no sharp cut-off); inconclusive means no clear call, values can overlap the other calls; inactive means mostly above about 0.92. This is one part of the list.

Experiment: chemical genetic growth profiling, strain panel (AID 1159580);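 further: tested at 20 µM; growth read once vehicle control cultures reached saturation at 30 °C; 1 = growth at the plate median or of vehicle wells; lower values mean less growth of the strain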
Conditions: growth OD
[1] = S. cerevisiae deletion strains, locus YAL013W, strain DEP1, hits give low values
[2] = S. cerevisiae deletion strains, locus YBR229C, strain ROT2, hits give low values
[3] = S. cerevisiae deletion strains, locus YDL101C, strain DUN1, hits give low values
[4] = S. cerevisiae deletion strains, locus YDR150W, strain NUM1, hits give low values
[5] = S. cerevisiae deletion strains, locus YEL061C, strain CIN8, hits give low values
[6] = S. cerevisiae deletion strains, locus YGR078C, strain PAC10, hits give low values
[7] = S. cerevisiae deletion strains, locus YGR229C, strain SMI1, hits give low values
[8] = S. cerevisiae deletion strains, locus YHR030C, strain SLT2, hits give low values
[9] = S. cerevisiae deletion strains, locus YKL190W, strain CNB1, hits give low values
[10] = S. cerevisiae deletion strains, locus YLR039C, strain RIC1, hits give low values
[11] = S. cerevisiae deletion strains, locus YMR263W, strain SAP30, hits give low values
[12] = S. cerevisiae deletion strains, locus YMR307W, strain GAS1, hits give low values
[13] = S. cerevisiae deletion strains, locus YNL153C, strain GIM3, hits give low values
[14] = S. cerevisiae deletion strains, locus YOL006C, strain TOP1, hits give low values
[15] = S. cerevisiae deletion strains, locus YPL055C, strain LGE1, hits give low values
[16] = S. cerevisiae deletion strains, locus YPL241C, strain CIN2, hits give low values
[17] = S. cerevisiae deletion strains, locus YAL040C, strain CLN3, hits give low values
[18] = S. cerevisiae deletion strains, locus YCL061C, strain MRC1 (second series), hits give low values
[19] = S. cerevisiae deletion strains, locus YDR363W, strain ESC2, hits give low values
[20] = S. cerevisiae deletion strains, locus YER002W, strain NOP16, hits give low values
[21] = S. cerevisiae deletion strains, locus YNL175C, strain NOP13, hits give low values
[22] = S. cerevisiae deletion strains, locus YNL197C, strain WHI3, hits give low values
[23] = S. cerevisiae deletion strains, locus YNL224C, strain SQS1, hits give low values
[24] = S. cerevisiae deletion strains, locus YOR083W, strain WHI5 (second series), hits give low values

Measured: normalized growth

COC(=O)c1cc(OC)c(OC)cc1-n1c(C)ccc1C
inactive: [1] 0.999 | [2] 0.994 | [3] 0.975 | S. cerevisiae deletion strains, locus YDL134C, strain PPH21, hits give low values 1.03 | [4] 0.947 | [5] 1.01 | [6] 0.987 | [7] 1 | [8] 0.999 | S. cerevisiae deletion strains, locus YHR087W, strain rtc3, hits give low values 0.983 | S. cerevisiae deletion strains, locus YJR043C, strain POL32, hits give low values 0.985 | S. cerevisiae deletion strains, locus YJR075W, strain HOC1, hits give low values 0.963 | [9] 1.01 | [10] 0.993 | S. cerevisiae deletion strains, locus YLR058C, strain SHM2 (second series), hits give low values 0.995 | S. cerevisiae deletion strains, locus YLR085C, strain ARP6, hits give low values 1.01 | S. cerevisiae deletion strains, locus YLR262C, strain YPT6, hits give low values 0.957 | S. cerevisiae deletion strains, locus YML094W, strain GIM5, hits give low values 1 | S. cerevisiae deletion strains, locus YMR219W, strain ESC1, hits give low values 0.998 | [11] 0.91 | [12] 0.948 | [13] 0.983 | S. cerevisiae deletion strains, locus YNL298W, strain CLA4 (second series), hits give low values 1.02 | S. cerevisiae deletion strains, locus YNL322C, strain KRE1, hits give low values 0.99 | S. cerevisiae deletion strains, locus YNR030W, strain Alg12, hits give low values 1.01 | [14] 1 | [15] 0.877 | [16] 1 | S. cerevisiae deletion strains, locus YPR135W, strain CTF4, hits give low values 0.915 | S. cerevisiae strains, strain wild type, hits give low values 1.01

CC(=O)O[C@@H]1CC2C(C)(C)C(=O)CC[C@]2(C)C2CC[C@]3(C)C(=CC(=O)O[C@H]3c3ccoc3)[C@@]21C (stereo not given in full)
inactive: [1] 0.988 | S. cerevisiae deletion strains, locus YBR021W, strain FUR4, hits give low values 0.989 | [2] 0.939 | S. cerevisiae deletion strains, locus YCL029C, strain bik1, hits give low values 0.985 | S. cerevisiae deletion strains, locus YDL035C, strain GPR1, hits give low values 0.964 | S. cerevisiae deletion strains, locus YDL074C, strain BRE1, hits give low values 0.954 | [3] 1 | S. cerevisiae deletion strains, locus YDL185W, strain tfp1, hits give low values 0.966 | S. cerevisiae deletion strains, locus YDL192W, strain arf1, hits give low values 0.971 | S. cerevisiae deletion strains, locus YDR101C, strain arx1, hits give low values 0.959 | S. cerevisiae deletion strains, locus YDR162C, strain NBP2, hits give low values 0.98 | S. cerevisiae deletion strains, locus YDR318W, strain mcm21, hits give low values 0.992 | S. cerevisiae deletion strains, locus YDR388W, hits give low values 0.995 | S. cerevisiae deletion strains, locus YDR502C, strain sam2, hits give low values 1.01 | [5] 0.972 | S. cerevisiae deletion strains, locus YER110C, hits give low values 0.978 | S. cerevisiae deletion strains, locus YER155C, strain BEM2, hits give low values 0.991 | S. cerevisiae deletion strains, locus YER167W, strain BCK2, hits give low values 0.97 | S. cerevisiae deletion strains, locus YGL078C, strain dbp3, hits give low values 1.01 | S. cerevisiae deletion strains, locus YGL086W, strain mad1, hits give low values 0.998 | S. cerevisiae deletion strains, locus YGL248W, strain PDE1, hits give low values 0.999 | [6] 1.02 | S. cerevisiae deletion strains, locus YGR135W, strain pre9, hits give low values 1.07 | S. cerevisiae deletion strains, locus YGR252W, strain gcn5, hits give low values 1.03 | [8] 1.06 | S. cerevisiae deletion strains, locus YHR079C, strain IRE1 (second series), hits give low values 0.975 | S. cerevisiae deletion strains, locus YHR079C, strain IRE1, hits give low values 1.04 | S. cerevisiae deletion strains, locus YHR094C, strain hxt1, hits give low values 0.991 | S. cerevisiae deletion strains, locus YHR129C, strain ARP1, hits give low values 0.989 | S. cerevisiae deletion strains, locus YHR200W, strain rpn10, hits give low values 1 | S. cerevisiae deletion strains, locus YIL066C, strain RNR3, hits give low values 0.948 | S. cerevisiae deletion strains, locus YIL073C, strain SPO22, hits give low values 0.977 | S. cerevisiae deletion strains, locus YIL125W, strain kgd1, hits give low values 0.993 | S. cerevisiae deletion strains, locus YIR030C, strain dcg1, hits give low values 0.987 | S. cerevisiae deletion strains, locus YJL095W, strain BCK1, hits give low values 1.05 and 1.06 | S. cerevisiae deletion strains, locus YJL134W, strain LCB3, hits give low values 0.98 | S. cerevisiae deletion strains, locus YJL168C, strain set2, hits give low values 0.988 | S. cerevisiae deletion strains, locus YJL187C, strain SWE1 (second series), hits give low values 1.01 | S. cerevisiae deletion strains, locus YJR066W, strain TOR1, hits give low values 0.991 | S. cerevisiae deletion strains, locus YKL009W, strain mrt4, hits give low values 0.976 | S. cerevisiae deletion strains, locus YKL068W, hits give low values 0.991 | S. cerevisiae deletion strains, locus YKL085W, strain MDH1 (second series), hits give low values 0.995 | S. cerevisiae deletion strains, locus YKL085W, strain MDH1, hits give low values 0.995 | [9] 0.983 | S. cerevisiae deletion strains, locus YKR001C, strain vps1, hits give low values 0.974 | [10] 0.961 | S. cerevisiae deletion strains, locus YLR058C, strain SHM2, hits give low values 0.979 | S. cerevisiae deletion strains, locus YLR102C, strain apc9, hits give low values 0.99 | S. cerevisiae deletion strains, locus YLR113W, strain HOG1, hits give low values 1.03 | S. cerevisiae deletion strains, locus YLR268W, strain sec22, hits give low values 0.956 | S. cerevisiae deletion strains, locus YLR371W, strain rom2, hits give low values 0.967 | S. cerevisiae deletion strains, locus YLR418C, strain cdc73, hits give low values 1 | S. cerevisiae deletion strains, locus YML016C, strain PPZ1, hits give low values 0.978 | S. cerevisiae deletion strains, locus YML032C, strain rad52, hits give low values 0.982 | S. cerevisiae deletion strains, locus YML124C, strain tub3, hits give low values 0.992 | S. cerevisiae deletion strains, locus YMR078C, strain ctf18, hits give low values 0.989 | S. cerevisiae deletion strains, locus YMR223W, strain ubp8, hits give low values 1 | [12] 0.989 | S. cerevisiae deletion strains, locus YNL067W, strain RPL9B, hits give low values 1.04 | S. cerevisiae deletion strains, locus YNL183C, strain NPR1, hits give low values 0.989 | S. cerevisiae deletion strains, locus YNL233W, strain BNI4, hits give low values 1.03 | S. cerevisiae deletion strains, locus YNL250W, strain rad50, hits give low values 0.992 | S. cerevisiae deletion strains, locus YNL271C, strain bni1, hits give low values 0.993 | S. cerevisiae deletion strains, locus YNL298W, strain CLA4, hits give low values 0.989 | S. cerevisiae deletion strains, locus YNL307C, strain MCK1, hits give low values 0.982 | S. cerevisiae deletion strains, locus YNR052C, strain pop2, hits give low values 1.04 | [14] 0.932 | S. cerevisiae deletion strains, locus YOL012C, strain htz1 0.896 | S. cerevisiae deletion strains, locus YOL147C, strain pex11, hits give low values 0.984 | S. cerevisiae deletion strains, locus YOR061W, strain CKA2, hits give low values 0.934 | S. cerevisiae deletion strains, locus YOR069W, strain VPS5, hits give low values 0.996 | S. cerevisiae deletion strains, locus YOR136W, strain idh2, hits give low values 1 | S. cerevisiae deletion strains, locus YOR144C, strain elg1, hits give low values 0.997 | S. cerevisiae deletion strains, locus YOR184W, strain ser1, hits give low values 0.964 | S. cerevisiae deletion strains, locus YOR231W, strain MKK1, hits give low values 1.07 | S. cerevisiae deletion strains, locus YOR316C, strain cot1, hits give low values 0.997 | [16] 0.978 | S. cerevisiae deletion strains, locus YPL256C, strain CLN2, hits give low values 1.05 | S. cerevisiae deletion strains, locus YPR119W, strain clb2, hits give low values 0.992 | S. cerevisiae deletion strains, locus YPR141C, strain kar3, hits give low values 0.982 | S. cerevisiae deletion strains, locus YPR163C, strain tif3, hits give low values 0.99 | S. cerevisiae deletion strains, locus YPR167C, strain met16, hits give low values 0.992 | S. cerevisiae deletion strains, strain wtn01, hits give low values 0.967

CC[N+](CC)(CC)CC(=O)Nc1c(C)cccc1C
inactive: [17] 0.958 | [18] 0.999 | [4] 1 | [19] 1.02 | [20] 1.01 | [6] 1.02 | [7] 1 | [11] 1 | S. cerevisiae deletion strains, locus YNL128W, strain TEP1, hits give low values 1.01 | [13] 0.995 | [21] 1 | [22] 1.01 | [23] 0.999 | [24] 0.999 | [15] 1.01

Cc1cccc(C)c1NC(=O)C[N+](C)(C)C
inactive: [1] 1.03 | [17] 0.995 | [18] 1 | [19] 1.01 | [20] 1.01 | [6] 0.984 | [7] 1 | [13] 1.01 | [21] 0.993 | [22] 0.989 | [23] 1.01 | [24] 1.02
